Each structure is given as a SMILES string. Where “and” joins values, the source holds several entries; their conditions need not be identical. Identical values can stand only once. Hit rate of the full screen: of about 300,000 compounds, about 310 (0.1%) were called active. Cut-off read from the data, not from the text of the source: active = fluorescence inhibition mostly above about 23% (no sharp cut-off); inactive = mostly below about 17%. Many of the other results were omitted from the sample, so actives are more common in it than they were.

This assay can be described thus: hypoxia reporter signal reduction in M. tuberculosis – fluorescence, absorbance growth readout, primary screen (AID 1159583). The following applies: M. tuberculosis hypoxia-regulated fluorescent reporter, stronger effect = higher value, concentration not given here; growth inhibition: measured here: M. tuberculosis growth (absorbance).
With `COc1ccc(C(=O)NN=Cc2ccc(OC(=O)c3cccc4ccccc34)c([N+](=O)[O-])c2)cc1`, the fluorescence inhibition was 8.45% (inactive) and the growth inhibition came out at 6.08%.

Take `Cc1cc(C(=O)NN=Cc2ccc3ccccc3c2)n[nH]1`: the fluorescence inhibition was 7.06% (inactive) and the growth inhibition worked out at -3.88%.

Consider `CC(=NNC(=O)c1csc(C)c1C)c1ccco1`, for which the fluorescence inhibition is 12.3% (inactive) and the growth inhibition came to 18.1%.

On to `CCOc1ccc2c(c1)C(c1ccc(C)cc1)=NNC(c1ccc(C)cc1)=N2`, for which the fluorescence inhibition is 21.9% (inactive) and the growth inhibition was 10.8%.

On to `CC(=NO)C(C)(C)Nc1cccc(F)c1`, for which the fluorescence inhibition is -1.15% (inactive) and the growth inhibition came to 4.49%.

`C=CCNC(=S)NN=Cc1ccc(-c2cc(Cl)ccc2Cl)o1`: the fluorescence inhibition was 6.01% (inactive) and the growth inhibition amounted to 7.37%.

Take `Cc1cc(C)cc(NC(=O)NC2CCCCCCC2)c1`: the fluorescence inhibition came to 95.8%.

As for `COc1ccc(NC(=O)COC(=O)CON=C(C)c2ccc3c(c2)OCO3)cc1S(N)(=O)=O`, the fluorescence inhibition is -7.57% (inactive) and the growth inhibition is -2.6%.

Consider `CCOC(=O)C1=C(N)n2c(sc(=Cc3ccco3)c2=O)=C(C(=O)OC)C1c1ccco1` (stereo unspecified), for which the fluorescence inhibition is -1.95% (inactive) and the growth inhibition came out at -7.35%.

Regarding `C/C(C=NNC(=O)Cc1cccs1)=C\c1ccco1`, the fluorescence inhibition was 8.51% (inactive) and the growth inhibition was 5.57%.

With `CCOC(=O)C1C2COc3ccccc3C2N2C(=O)N(c3cccc(F)c3)C(=O)[C@@]12C` (stereo partly specified), the fluorescence inhibition was -2.44% (inactive) and the growth inhibition is 3.57%.

With `C=CCn1c(SCc2ccc(C(=O)NCCO)cc2)nc2ccccc2c1=O`, the fluorescence inhibition is 9.54% (inactive) and the growth inhibition is 8.96%.

Consider `O=C(NC1CCCCC1)C1CC=CC2CCN(C3CCCCC3)C(=O)C21` (stereo unspecified), for which the fluorescence inhibition was 8% (inactive) and the growth inhibition stood at 14.6%.

For `COc1cccc(C(=O)NN=C(c2ccccc2)c2ccccn2)c1`, the fluorescence inhibition was 5% (inactive) and the growth inhibition amounted to 11%.

As for `CC(C)C(NC(=O)c1ccccc1)C(=O)OCC(=O)N1CCCc2ccccc21` (stereo unspecified), the fluorescence inhibition is 6.63% (inactive) and the growth inhibition was determined as 6.94%.

In the case of `CC(CC(=O)Nc1ccc(Cl)cc1Cl)=NNC(=O)C(=O)N1CCCC1`, the fluorescence inhibition was 11% (inactive) and the growth inhibition was 5.91%.

On to `O=[N+]([O-])c1ccccc1NN=Cc1cccc(O)c1O`, for which the fluorescence inhibition is 9.33% (inactive) and the growth inhibition turned out to be 0.684%.

For `COC(=O)C1=C(c2ccc(OC(F)(F)F)cc2)CC2CCC1N2C(=O)NCCOc1ccc(OC)cc1` (stereo unspecified), the fluorescence inhibition is 0.962% (inactive) and the growth inhibition was 6.26%.

On to `O=C(Cc1cc(=O)[nH][nH]1)NN=Cc1ccccc1Cl`, for which the fluorescence inhibition is -6.7% (inactive) and the growth inhibition is 3.17%.

As to `CCC(=NNC(=O)CSCc1ccccc1Br)c1ccc2c(c1)OCCO2`, the fluorescence inhibition is 0.753% (inactive) and the growth inhibition is 1.89%.

On to `O=C(CC(=O)NC1CCCCC1)NN=Cc1ccccc1Cl`, for which the fluorescence inhibition is 2.92% (inactive) and the growth inhibition was found to be 1.5%.

In the case of `O=C(NN=Cc1ccncc1)c1cc2c(ccc3ccccc32)o1`, the fluorescence inhibition was -1.63% (inactive) and the growth inhibition is 10.4%.

For the molecule `CC1CC2C3CCC4=CC(=O)C=C[C@]4(C)[C@@]3(F)C(O)C[C@]2(C)C1C(=O)CO` (stereo partly specified), the fluorescence inhibition was -3.35% (inactive) and the growth inhibition stood at 0.308%.

Take `COc1ccc(C2C=CCN(S(C)(=O)=O)C(C)C(=O)N2Cc2ccc(F)cc2)cc1` (stereo unspecified): the fluorescence inhibition was 18% (inactive) and the growth inhibition stood at 13.9%.

With `COc1cccc(C=NNC(=O)CSCC(=O)Nc2ccccc2)c1O`, the fluorescence inhibition is 0.94% (inactive) and the growth inhibition was found to be 11.7%.

In the case of `CCc1ccc(C=NNC(=O)c2ccccn2)cc1`, the fluorescence inhibition was 9.62% (inactive) and the growth inhibition turned out to be 15.4%.

For `COC(=O)c1ccc(C=NN2C(C)CCCC2C)cc1` (stereo unspecified), the fluorescence inhibition is 12.1% (inactive) and the growth inhibition was determined as 0.227%.

For `CC(C)(C)OC(=O)NC(Cc1ccccc1)C(=O)NC(CO)C(O)C1CC1C(=O)NC1CC1` (stereo unspecified), the fluorescence inhibition is 14.6% (inactive) and the growth inhibition was 4.91%.

On to `CC(CC(O)(C=NO)c1ccccc1)=NO` (stereo unspecified), for which the fluorescence inhibition is 10% (inactive) and the growth inhibition turned out to be 6.39%.

Turning to `OCC1OC(O)C(O)C1O` (stereo unspecified), the fluorescence inhibition is 1.54% (inactive) and the growth inhibition came out at -8.94%.

With `CN1C(=O)C(=NOC(=O)c2ccccc2Cl)c2ccccc21`, the fluorescence inhibition was 12.3% (inactive) and the growth inhibition stood at 3.63%.

On to `COc1ccc(Cl)cc1NC(=O)CC(C)=NNC(=O)COc1ccc(C)cc1`, for which the fluorescence inhibition was 13.3% (inactive) and the growth inhibition turned out to be 3.14%.

As for `O=C1C2CC3C=CC2(O3)C2OCCCN12` (stereo unspecified), the fluorescence inhibition was 8.99% (inactive) and the growth inhibition came to 11.9%.

For the molecule `CCOC(=O)C(=Cc1ccc(C)cc1)NC(=O)c1ccccc1`, the fluorescence inhibition was 1.97% (inactive) and the growth inhibition came to 2.94%.

For `Cc1ccc(C=NN(C)S(=O)(=O)c2ccc(C)cc2)cc1`, the fluorescence inhibition is -1.94% (inactive) and the growth inhibition was found to be -2.51%.

Regarding `CC(=NNC(=O)c1ccn(C)n1)c1cccc(NC(=O)c2ccncc2)c1`, the fluorescence inhibition is -2.04% (inactive) and the growth inhibition was 6.06%.

For the molecule `COc1ccc(CNC(=O)C2CC=CC3CCN(C4CC4)C(=O)C32)cc1` (stereo unspecified), the fluorescence inhibition was 19.3% (inactive) and the growth inhibition turned out to be 20.6%.

Regarding `C=CCn1c(SCC(=O)NC(=O)Cc2ccccc2)nc2ccccc2c1=O`, the fluorescence inhibition was 23.4% (active) and the growth inhibition stood at 56.9%.

Take `CN1CC2C3C(=O)N(C)C(=O)C3[C@](C)(C1=O)N2C(=O)c1ccc(Cl)c(Cl)c1` (stereo partly specified): the fluorescence inhibition is 18.2% (inactive) and the growth inhibition was 5.39%.

Take `CCN1CC2C3C(=O)N(Cc4ccccc4)C(=O)C3[C@](CC)(C1=O)N2C(=O)c1ccc(Br)cc1` (stereo partly specified): the fluorescence inhibition was 6.17% (inactive) and the growth inhibition was 7.16%.

As for `O=C1CC2c3c(cccc3CN1Cc1ccc(F)cc1)CC(O)C2O` (stereo unspecified), the fluorescence inhibition is 13.8% (inactive) and the growth inhibition came to 7.24%.

On to `CCCC(=O)O[C@]1(C(=O)CCl)C(C)CC2C3CCC4=CC(=O)C=C[C@]4(C)[C@@]3(F)C(=O)C[C@@]21C` (stereo partly specified), for which the fluorescence inhibition is -12.7% (inactive) and the growth inhibition was 2.62%.

Turning to `Cc1sc2nc(C)n(N=Cc3ccc(O)cc3)c(=O)c2c1C`, the fluorescence inhibition is 8.51% (inactive) and the growth inhibition is 1.4%.

Take `COC(=O)C1C[C@@]2(Br)c3ccccc3N(S(=O)(=O)c3ccccc3)C2N1C(=O)OC` (stereo partly specified): the fluorescence inhibition is -0.203% (inactive) and the growth inhibition stood at -1.54%.

As for `CC(C)(C)OC(=O)CC1CC=CCC(CC(=O)NC(CO)Cc2ccccc2)C(=O)NC(C(C)(C)C)COC1=O` (stereo unspecified), the fluorescence inhibition is 0.171% (inactive) and 3.19% (inactive); the growth inhibition is 4.91% and 7.16%.

With `COc1ccc2c(Cl)c(C(=O)NN=Cc3c(C)[nH]c4ccccc34)sc2c1`, the fluorescence inhibition is 12.9% (inactive) and the growth inhibition stood at -1.23%.

In the case of `Cc1cccc(C=NNC(=O)CN2CCCCCCC2)c1`, the fluorescence inhibition is 2.65% (inactive) and the growth inhibition turned out to be 8.69%.

Turning to `CC1CN=C(Nc2ccccc2)N1CCCC1CCCCC1` (stereo unspecified), the fluorescence inhibition was 7.1% (inactive) and the growth inhibition was 4.93%.

For `O=C(C1=CC(c2csc3ccccc23)CC(OCc2ccc(CO)cc2)O1)N1CCCCCCC1` (stereo unspecified), the fluorescence inhibition was 5.62% (inactive) and the growth inhibition is 15.1%.

`COCc1c(Br)c(C)nc(OCC(=O)NN=Cc2ccc(C)o2)c1C#N`: the fluorescence inhibition was 18.1% (inactive) and the growth inhibition was 8.53%.

Regarding `CCN(CC)S(=O)(=O)c1ccc(NN=Cc2ccc(OC)c(OC)c2OC)nc1`, the fluorescence inhibition is 6.7% (inactive) and the growth inhibition came out at 6.24%.

For `CCc1ccc(S(=O)(=O)NN=Cc2ccc3c(c2)OCO3)cc1`, the fluorescence inhibition is 1.76% (inactive) and the growth inhibition was -2.08%.

With `CC(C)(C)NS(=O)(=O)c1ccc(NC(=O)NC2CCCCC2)cc1`, the fluorescence inhibition is 3.29% (inactive) and the growth inhibition worked out at 2.76%.

On to `COc1ccc2ccccc2c1C=NNC(=O)c1cccc(Br)c1`, for which the fluorescence inhibition is 6.25% (inactive) and the growth inhibition is 6.52%.

As for `Cc1ccc(C(=O)ON=Cc2ccc3c(c2)OCO3)cc1`, the fluorescence inhibition was 2.14% (inactive) and the growth inhibition is 12.4%.

Turning to `Cc1ccccc1C1=N/C(=C/c2cccnc2)C(=O)O1`, the fluorescence inhibition was -4.88% (inactive) and the growth inhibition is 6.23%.

As for `Cc1ccc(F)c(C2C3C=CCC[C@@]3(C)C(=O)N2Cc2ccccc2)c1` (stereo partly specified), the fluorescence inhibition was 0.237% (inactive) and the growth inhibition was determined as 4.91%.

In the case of `CCOC(=O)C1=C(N)n2c(sc(=Cc3ccncc3)c2=O)=C(C(=O)OCC)C1c1ccncc1` (stereo unspecified), the fluorescence inhibition is -2.3% (inactive) and the growth inhibition was -3.45%.

On to `CC(=NNC(=O)c1cc(-c2ccc(Cl)s2)[nH]n1)c1ccco1`, for which the fluorescence inhibition is 0.382% (inactive) and the growth inhibition was 4.98%.

Take `Cc1cc(C)nc(N=C(N)C2=C(O)CC(C)(C)CC2=O)n1`: the fluorescence inhibition was 8.68% (inactive) and the growth inhibition was determined as 10.4%.

As to `O=C(O)c1cc(C(=O)O)cc(-c2ccc(C=c3sc4nc5ccccc5n4c3=O)o2)c1`, the fluorescence inhibition was 9.74% (inactive) and the growth inhibition was found to be 9.98%.

As to `COc1cc(C=NNC(=O)C(=O)NCc2cccnc2)cc(OC)c1OC`, the fluorescence inhibition is 11.1% (inactive) and the growth inhibition was 2.3%.

Regarding `CC(=O)C=C(C)NC(Cc1c[nH]c2ccccc12)C(=O)O` (stereo unspecified), the fluorescence inhibition is -7.06% (inactive) and the growth inhibition amounted to -3.51%.

Take `Cc1ccc(S(=O)(=O)N(C)CC(=O)NN=Cc2ccc(C)o2)cc1`: the fluorescence inhibition is -4.3% (inactive) and the growth inhibition is 1.08%.

Regarding `COc1ccc(-c2sc3ccccc3c2C=Cc2ccc(OC)c(OC)c2)cc1`, the fluorescence inhibition was 17.3% (inactive) and the growth inhibition was found to be 10%.

`CN1C(=O)/C(=C/C=C2\SCCN2C)OC1=S`: the fluorescence inhibition is -23.3% (inactive) and the growth inhibition was determined as 5.47%.

Take `COc1ccc(-c2nn(-c3ccccc3)cc2C=NNC(=O)c2cccc(S(=O)(=O)Nc3ccccc3OC)c2)cc1`: the fluorescence inhibition is 12.6% (inactive) and the growth inhibition was 0.139%.

With `CC(=NNc1nc(C)cc(-c2ccccc2)n1)c1ccc(C)o1`, the fluorescence inhibition is 5.64% (inactive) and the growth inhibition was found to be 13.1%.

Take `CCCN(CCC)Cc1c(C(=O)NN=Cc2c[nH]c3ccccc23)nnn1-c1nonc1N`: the fluorescence inhibition is -3.6% (inactive) and the growth inhibition is 2.65%.

On to `CC(=NNC(=O)OC(C)(C)C)c1ccc(-n2ccnc2)cc1`, for which the fluorescence inhibition was 11.1% (inactive) and the growth inhibition came to 15.9%.

As to `COc1ccc(C=NNC(=O)c2ccccc2OC)cc1COc1ccccc1[N+](=O)[O-]`, the fluorescence inhibition is 1.62% (inactive) and the growth inhibition is -1.45%.

In the case of `CCc1ccc(/C=C2\SC(N3CCOCC3)=NC2=O)cc1`, the fluorescence inhibition is -2.06% (inactive) and the growth inhibition is 6.4%.

Regarding `COc1ccc(C2CC(=O)C=C(c3ccc(Cl)cc3C)C2)cc1` (stereo unspecified), the fluorescence inhibition is 14.8% (inactive) and the growth inhibition amounted to 2.62%.

Take `CN(C)c1ccc(C=NNC(=O)c2nonc2N)cc1[N+](=O)[O-]`: the fluorescence inhibition is 2.61% (inactive) and the growth inhibition is -5.42%.

`CCC(=NNC(C)=O)c1ccc(OC(F)F)cc1`: the fluorescence inhibition was 18.5% (inactive) and the growth inhibition is -1.52%.

With `C=CCNC(=S)N=c1sccn1C`, the fluorescence inhibition was 6.54% (inactive) and the growth inhibition was -7.89%.
